In a collection of fitness landscapes (doi:10.1126/science.1257360):
Over roughly 140,000 sequences, “enrichment ratio after two sorts for PhoP signalling” has its median near 0; the highest 2% begin near 11. This is one part of a sample in which the highest values are shown more often than they occur.

B1: PhoQ; a variant is named by its letters at X, in order, P23837 (parent)
chain: MKKLLRLFFPLSLRVRFLLATAAVVLVLSLAYGMVALIGYSVSFDKTTFRLLRGESNLFYTLAKWENNKLHVELPENIDKQSPTMTLIYDENGQLLWAQRDVPWLMKMIQPDWLKSNGFHEIEADVNDTSLLLSGDHSIQQQLQEVREDDDDAEMTHSVAVNVYPATSRMPKLTIVVVDTIPVELKSSYMVWSWFIYVLSANLLLVIPLLWVAAWWSLRPIEALAKEVRELEEHNRELLNPATTRELTSLVRNLNRLLKSERERYDKYRTTLTDLTHSLKTPLXXLQXXLRSLRSEKMSVSDAEPVMLEQISRISQQIGYYLHRASMRGGTLLSRELHPVAPLLDNLTSALNKVYQRKGVNISLDISPEISFVGEQNDFVEVMGNVLDNACKYCLEFVEISARQTDEHLYIVVEDDGPGIPLSKREVIFDRGQRVDTLRPGQGVGLAVAREITEQYEGKIVAGESMLGGARMEVIFGRQHSAPKDE

Variants of: B1
Experiment: enrichment ratio after two sorts for PhoP signalling (ratio (wild type AVST 3.29)); higher = more functional
Details: with PhoP (E. coli)
Work on QLVG yielded an enrichment ratio of no more than 0.25.
With ADVM the enrichment ratio was 6.88.
With KTVF the enrichment ratio was no more than 0.25.
GTKH gave an enrichment ratio of no more than 0.25.
Variant IWLA has an enrichment ratio of no more than 0.25.
For HKCT, the enrichment ratio was no more than 0.25.
For TKCT, the enrichment ratio was 38.2.
For FDCT, the enrichment ratio was no more than 0.25.
Work on TRCT yielded an enrichment ratio of 18.2.
ADCT gave an enrichment ratio of no more than 0.25.
ADQT was tested, and the enrichment ratio was no more than 0.25.
With KKCT the enrichment ratio was no more than 0.25.
For TDQT, the enrichment ratio was 34.2.
HRCT gave an enrichment ratio of no more than 0.25.
In the case of KDQT, the enrichment ratio is reported as no more than 0.25.
TDCT was tested, and the enrichment ratio was 14.8.
KRCT was tested, and the enrichment ratio was no more than 0.25.
SNRN was tested, and the enrichment ratio was no more than 0.25.
VNAY showed an enrichment ratio of no more than 0.25.
For NARV, the enrichment ratio was no more than 0.25.
WLPG showed an enrichment ratio of no more than 0.25.
LHMC showed an enrichment ratio of no more than 0.25.
For VHGV, the enrichment ratio was no more than 0.25.
With KDPY the enrichment ratio was no more than 0.25.
In the case of PSCV, the enrichment ratio is reported as no more than 0.25.
Work on KAQT yielded an enrichment ratio of no more than 0.25.
KSQT gave an enrichment ratio of no more than 0.25.
TKAT was tested, and the enrichment ratio was 14.5.
Work on TKLT yielded an enrichment ratio of 15.3.
KKLT showed an enrichment ratio of no more than 0.25.
TKQT was tested, and the enrichment ratio was 11.7.
TKPT gave an enrichment ratio of no more than 0.25.
TKKT was tested, and the enrichment ratio was no more than 0.25.
TKFT showed an enrichment ratio of no more than 0.25.
In the case of TDYD, the enrichment ratio is reported as no more than 0.25.
Work on WDAF yielded an enrichment ratio of no more than 0.25.
NEHT showed an enrichment ratio of no more than 0.25.
In the case of MRHT, the enrichment ratio is reported as 0.477.
Work on YYHT yielded an enrichment ratio of no more than 0.25.
Work on MEHT yielded an enrichment ratio of 24.2.
Variant MLHT has an enrichment ratio of 11.5.
With TEHT the enrichment ratio was 27.2.
QEHT showed an enrichment ratio of 9.94.
KLHT gave an enrichment ratio of no more than 0.25.
Variant MMHT has an enrichment ratio of no more than 0.25.
For NWHY, the enrichment ratio was no more than 0.25.
TYIE was tested, and the enrichment ratio was no more than 0.25.
With DLWY the enrichment ratio was no more than 0.25.
Variant KLWE has an enrichment ratio of no more than 0.25.
KHER showed an enrichment ratio of no more than 0.25.
Work on TVFL yielded an enrichment ratio of no more than 0.25.
With LIMQ the enrichment ratio was no more than 0.25.
Variant NNDM has an enrichment ratio of no more than 0.25.
For FCHM, the enrichment ratio was no more than 0.25.
For TTSV, the enrichment ratio was 15.8.
YTSV gave an enrichment ratio of no more than 0.25.
STSV was tested, and the enrichment ratio was 9.12.
KQSV gave an enrichment ratio of no more than 0.25.
Variant ATSV has an enrichment ratio of 12.7.
Work on YDSV yielded an enrichment ratio of no more than 0.25.
SWRT was tested, and the enrichment ratio was no more than 0.25.
In the case of RRQV, the enrichment ratio is reported as no more than 0.25.
Variant VWEC has an enrichment ratio of no more than 0.25.
In the case of TETR, the enrichment ratio is reported as no more than 0.25.
TETK gave an enrichment ratio of no more than 0.25.
Work on TETM yielded an enrichment ratio of 22.4.
Variant METE has an enrichment ratio of no more than 0.25.
TETS showed an enrichment ratio of 13.7.
Variant QETE has an enrichment ratio of no more than 0.25.
With TETA the enrichment ratio was no more than 0.25.
With TETE the enrichment ratio was 18.8.
TETD was tested, and the enrichment ratio was 2.04.
In the case of TETI, the enrichment ratio is reported as 17.3.
For TEPM, the enrichment ratio was no more than 0.25.
With RPDP the enrichment ratio was no more than 0.25.
MVRG was tested, and the enrichment ratio was no more than 0.25.
In the case of NTNY, the enrichment ratio is reported as no more than 0.25.
For LYEH, the enrichment ratio was no more than 0.25.
IGTK showed an enrichment ratio of no more than 0.25.
Variant WQPW has an enrichment ratio of no more than 0.25.
For PICS, the enrichment ratio was no more than 0.25.
Variant DNDH has an enrichment ratio of no more than 0.25.
In the case of WQRE, the enrichment ratio is reported as no more than 0.25.
Work on LRQP yielded an enrichment ratio of no more than 0.25.
Work on HPHL yielded an enrichment ratio of no more than 0.25.
GFYA gave an enrichment ratio of no more than 0.25.
DGSI gave an enrichment ratio of no more than 0.25.
GYWI was tested, and the enrichment ratio was no more than 0.25.
IGSE showed an enrichment ratio of no more than 0.25.
QETG was tested, and the enrichment ratio was no more than 0.25.
METG gave an enrichment ratio of 4.62.
Variant TETG has an enrichment ratio of 35.8.
SFGG showed an enrichment ratio of no more than 0.25.
PIPY was tested, and the enrichment ratio was no more than 0.25.
In the case of KIVE, the enrichment ratio is reported as no more than 0.25.
Variant EFFM has an enrichment ratio of no more than 0.25.
KQSN showed an enrichment ratio of no more than 0.25.
For KSSN, the enrichment ratio was no more than 0.25.
Work on NSSN yielded an enrichment ratio of no more than 0.25.
SDSN gave an enrichment ratio of no more than 0.25.
Work on STSN yielded an enrichment ratio of 11.3.
Variant SRSN has an enrichment ratio of no more than 0.25.
Work on SSSN yielded an enrichment ratio of 12.1.
SQSN gave an enrichment ratio of 7.46.
SCSN gave an enrichment ratio of 12.3.
With YTSN the enrichment ratio was no more than 0.25.
In the case of SNSN, the enrichment ratio is reported as 12.5.
Work on SLSN yielded an enrichment ratio of 8.45.
DMGM was tested, and the enrichment ratio was no more than 0.25.
With VHGA the enrichment ratio was no more than 0.25.
FTWC gave an enrichment ratio of no more than 0.25.
RPLR was tested, and the enrichment ratio was no more than 0.25.
Variant EKAY has an enrichment ratio of no more than 0.25.
FPIV gave an enrichment ratio of no more than 0.25.
Work on TGSN yielded an enrichment ratio of 8.1.
With SGSN the enrichment ratio was 13.3.
For SGSG, the enrichment ratio was 8.15.
Work on WDWH yielded an enrichment ratio of no more than 0.25.
In the case of KYSC, the enrichment ratio is reported as no more than 0.25.
For DDSC, the enrichment ratio was no more than 0.25.
SESQ was tested, and the enrichment ratio was 13.9.
SESH showed an enrichment ratio of 13.1.
For SQSQ, the enrichment ratio was 8.8.
Variant SESC has an enrichment ratio of 18.4.
For SESK, the enrichment ratio was 5.02.
For SRSH, the enrichment ratio was no more than 0.25.
In the case of SEFC, the enrichment ratio is reported as 10.4.
For SETC, the enrichment ratio was 13.2.
SRSQ gave an enrichment ratio of no more than 0.25.
For SENK, the enrichment ratio was no more than 0.25.
Variant LSYF has an enrichment ratio of 0.698.
FERS showed an enrichment ratio of no more than 0.25.
FKHR was tested, and the enrichment ratio was no more than 0.25.
In the case of QKRW, the enrichment ratio is reported as no more than 0.25.
Variant TIRN has an enrichment ratio of no more than 0.25.
Variant KKEL has an enrichment ratio of no more than 0.25.
Variant MLWA has an enrichment ratio of no more than 0.25.
Variant HFVY has an enrichment ratio of no more than 0.25.
With GASL the enrichment ratio was 3.66.
With SETH the enrichment ratio was 15.6.
Work on SLEC yielded an enrichment ratio of no more than 0.25.
For SETM, the enrichment ratio was 18.3.
SETI was tested, and the enrichment ratio was 19.9.
SETA showed an enrichment ratio of 10.5.
With SETG the enrichment ratio was 9.95.
Variant KYEC has an enrichment ratio of no more than 0.25.
SETW showed an enrichment ratio of 3.01.
SEEC showed an enrichment ratio of 15.4.
METM was tested, and the enrichment ratio was 4.44.
SETK showed an enrichment ratio of no more than 0.25.
ICMG gave an enrichment ratio of no more than 0.25.
NYHW gave an enrichment ratio of no more than 0.25.
EGMK showed an enrichment ratio of no more than 0.25.
In the case of SVFE, the enrichment ratio is reported as no more than 0.25.
PKCE gave an enrichment ratio of no more than 0.25.
Work on LWIA yielded an enrichment ratio of no more than 0.25.
VVHK gave an enrichment ratio of no more than 0.25.
Variant PWSL has an enrichment ratio of no more than 0.25.
With YMEP the enrichment ratio was no more than 0.25.
SANH gave an enrichment ratio of no more than 0.25.
STMH was tested, and the enrichment ratio was 8.42.
SETD showed an enrichment ratio of no more than 0.25.
SETE showed an enrichment ratio of 5.75.
SASH was tested, and the enrichment ratio was 12.2.
SEMH was tested, and the enrichment ratio was 19.3.
In the case of KYMH, the enrichment ratio is reported as no more than 0.25.
For SASK, the enrichment ratio was no more than 0.25.
SETS showed an enrichment ratio of 12.
DGLS gave an enrichment ratio of no more than 0.25.
Work on FPTK yielded an enrichment ratio of no more than 0.25.
DPHW gave an enrichment ratio of no more than 0.25.
For WDVW, the enrichment ratio was no more than 0.25.
Work on QFAR yielded an enrichment ratio of no more than 0.25.
Variant VVQA has an enrichment ratio of no more than 0.25.
Variant PSLS has an enrichment ratio of no more than 0.25.
In the case of WGGY, the enrichment ratio is reported as no more than 0.25.
Work on ITTH yielded an enrichment ratio of no more than 0.25.
With DSGI the enrichment ratio was no more than 0.25.
NRIH showed an enrichment ratio of no more than 0.25.
With NATM the enrichment ratio was no more than 0.25.
Work on GAPM yielded an enrichment ratio of no more than 0.25.
With KAIM the enrichment ratio was no more than 0.25.
Work on GSTM yielded an enrichment ratio of 6.87.
GSIM was tested, and the enrichment ratio was 11.6.
GAIM gave an enrichment ratio of 15.4.
For GCIM, the enrichment ratio was 24.5.
Variant GSWM has an enrichment ratio of no more than 0.25.
Variant GCGM has an enrichment ratio of 2.98.
GATM gave an enrichment ratio of 15.3.
In the case of KATM, the enrichment ratio is reported as no more than 0.25.
GCCK was tested, and the enrichment ratio was no more than 0.25.
Variant TSES has an enrichment ratio of 2.55.
With SFWK the enrichment ratio was no more than 0.25.
In the case of AMIT, the enrichment ratio is reported as no more than 0.25.
Work on NCDK yielded an enrichment ratio of no more than 0.25.
